This is an account of results in the supplement of paper PMC6555819.

This experiment deals with VDR:RXRa (NR concentration 270 nM, RXRa partner concentration 90 nM). Briefly: PBM binding z-score (relative to random genomic background probes); higher = stronger binding; sequences stand for … in GC…GCGATTGACAGCGTAGAATGAAGG
The protocol:
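Protein-binding microarray (Agilent 4x180K custom design, double-stranded 60-nt probes: 5' GC cap, 34-nt variable region, 24-nt constant primer region; full probe sequence given). Purified or IVT nuclear receptor:RXRα heterodimers (3:1 NR:RXRα, mostly 270:90 nM) or homodimers were incubated for 1 h in PBS with 2% milk and no ligand, then detected with Alexa488 antibodies. Fluorescence from o1-orientation probes (~5 replicates averaged) was converted to z-scores against 500 random hg19 background probes. Variable regions are seed direct-repeat (DR0–DR5) sites, all their single-nucleotide variants and half-site ablations.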
For the sequence TAGCCTAGGTCAGATCTGGCCAGTATACGCTATA, the PBM binding z-score amounted to 0.166.

As for AATACAGGGTCATCGTAGGCCTGAGTACGCACAG, the PBM binding z-score is 4.97.

As for CGAACTAGGTCAAGCACAGTGAATCTCCGCACGC, the PBM binding z-score came out at 1.43. Sequence CCTACTGGGCCAGAAAGGTCATTGATGCCGATAA returned a PBM binding z-score of 4.91. As for CCTAACAGGCCAGGGTCACTCAAGCATTTCGCTT, the PBM binding z-score amounted to 2.86.

TCTTGTAGATCAGCAGGTTAAGAGAGCTGGCCAA: the PBM binding z-score was found to be 0.132.

The sequence AATACAGGCTCATCGTAGGCCAGAGTACGCACAG yielded a PBM binding z-score of -0.438. In the case of ATCTCTAGGTTAAGTTCAGTGAAAGATCGATAGA, the PBM binding z-score worked out at 2.37.

On to CGTCCAAGGTCATAGGAGGTCAGTGCAGACAGAT, for which the PBM binding z-score came to 6.74. GCGACTGGGGCCAAGCAGGTTACCATAAGGTTGG yielded a PBM binding z-score of 0.713. TTACCAAGCTGAAGGTCGTTGATCCCTCTGTAGA returned a PBM binding z-score of 0.724.

CAAACTAGGTCAGGAGGTCAAAGTCCGCTTCCCG registered a PBM binding z-score of 5.18. CCTAGTTGGTCAGGAGGTCACACAGCGGATATGA gave a PBM binding z-score of 3.94. ATCTCTAGGTAAAAGTTCAGTGACTCCCGAGGAT gave a PBM binding z-score of 1.71. Sequence TCATATACGTAAAAGGTGAAAGTCGGTGTGGTAA yielded a PBM binding z-score of 1.43. CCGACTGGGGCATAAGGTTATCATAAGCCAGCCC: the PBM binding z-score was determined as 0.25.

CCTAATGGGCCATCAGGTCATTGATATCAACGTT gave a PBM binding z-score of 2.04. Under ACAGACAGGTGGGTGAAGGTAACTCAGCTGGACG stands -0.163; under TCATATAGGTAATACAGATGAAAGTCGGCATCTA, 0.886; under TCGAGTAGGTCAGTCGGGGCATTCAGCCAACATA, 5.3. CCGACTGGGGCAATGTTACCATAACGCACAGCCA came in with a PBM binding z-score of -0.586.

For ATCTCTAGGTAAGACTCTGTTCAGTGAAGAACGC, the PBM binding z-score was determined as 0.234. In turn, ATCTCTAGGTAACCAAGTGCAGTGAATGCCGAAC returned a PBM binding z-score of 1.3. Regarding CCTCGGAGGACAACGGGAGGTCAGAGCTGCCAGA, the PBM binding z-score amounted to 1.91. AGAATGAGGTTAAGATCAGGGGAACAGAATACAT: the PBM binding z-score was 1.33. In turn, CAAACTAGGTCAAGAAGTCAAAGTCCGCTTCCCG yielded a PBM binding z-score of 1.93. Sequence TCGAGTACGTTAGTCGGGGCATTCAGCCAACATA returned a PBM binding z-score of 0.707. CCAGACAGGTCAGAAGGTAACTCAGCCTCGATTA: the PBM binding z-score is 1.44. As for CGTCCAAGGTCAAAGGCCAGTGAAGAGATGACGG, the PBM binding z-score is 4.14. As for AGAATGAGGTTAAGATCAGGGAGACAGAATACAT, the PBM binding z-score came to 1.24.

As to TAGCCTAGGTCATGGGCAAGTATACCACGCGAAC, the PBM binding z-score came to 2.13.

As for GCTCGGAGGACAAGGTCAAAGCTTTGTCCGTAGA, the PBM binding z-score is 3.38. The same measure for TCGAGTAGGGTAGGGGCATTCAGAATGGCGTCGA: 0.426; for CCTAGCAGGCCAGGGTCATTCAAGCATTTCGCTT: 3.48; for ATCGAAAAGTCGTGAGGTGAGTATACAGAAAGGC: -0.173. Sequence CCTACTGGGCCATTCAGAGGTCAGTGATCATATG returned a PBM binding z-score of 1.59. AGTCAAAGTTCATCTAGGTAACGGAAGATATGCT: the PBM binding z-score stood at 4.95. Sequence CCTTACGGGTCAAGGTTATAGAACGGGTGGTACG had a PBM binding z-score of 3.42. The sequence ACTTACGGGTCAACGTGGTTATAGCACGCGTATA returned a PBM binding z-score of 4.96. ATCTCTAGGTAACAACTTCAGTGAAAGAGAGGAC: the PBM binding z-score turned out to be 0.366.
